High-throughput results deposited in PubChem BioAssay by several laboratories.
An excerpt weighted towards active compounds, which were near 2.2% of everything screened.
aSyn UTR inh: 5' untranslated region of α-synuclein, MLPCN primary screen; alpha-synuclein 5'UTR reporter, inhibitor activity; inhibition, % (tested at 7.5 µM); 300,000 tested, 0.82% active; in the data active = inhibition above about 60%;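 also: H4 neuroglioblastoma cells stably carrying SNCA 5'UTR luciferase fusion; 0% = DMSO wells and 100% = positive control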
IEC-6 cytotox: IEC-6 cytotoxicity, counter-screen for KLF5 inhibitors; AID 1825; 290,000 tested, 0.78% active; inhibition, % at 5 µM; luminescence viability; in the data active = inhibition above about 22%;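 also: 0% = plate median of test compound wells and 100% = cytotoxic reference compound wells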
KLF5 inhibitor: kruppel-like factor 5 inhibition. AID 1700. inhibition, % at 5 µM. 290,000 tested, 0.23% active. DLD-1 KLF5 promoter-luciferase reporter, luminescence;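 active = inhibition above a per-plate limit of that plate's mean compound inhibition plus 3 SD, cut at about 60% in these data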;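 also: 0% = DMSO wells and 100% = LY294002 at 200 µM; higher means less KLF5 promoter-driven luciferase light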
BaF3 parental: parental Ba/F3 viability inhibition as JAK2V617F counter-screen | CellTiter-Glo ATP luminescence | inhibition, % at 5.6 µM | 220,000 tested, 1.1% active;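 active = inhibition above a per-campaign cutoff, the mean inhibition of all tested compounds plus 3 SD, cut at about 27% in these data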;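 also: 0% = DMSO wells and 100% = JAK Inhibitor I control wells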
APP 5UTR inh: APP translation inhibition; SH-SY5Y APP 5'UTR-luciferase reporter, luminescence; inhibition, % at 2 µM; 190,000 tested, 0.82% active;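 active = inhibition above a set limit, derived from the sample mean plus 3 SD, cut at about 45% in these data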
Ba/F3 V617F tox: lowers viability of Ba/F3 cells expressing EpoR and JAK2V617F | ATP luminescence | inhibition, % at 5.6 µM | 220,000 tested, 1.1% active;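 active = inhibition above the campaign mean plus 3 SD over all tested compounds, cut at about 24% in these data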;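 also: cytokine-independent growth of Ba/F3 cells driven by EpoR plus mutant JAK2; 0% = DMSO-treated cells and 100% = JAK inhibitor I control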
* hit, by the source's call; ? = inconclusive; . = not tested or not shown.

SMILES	aSyn UTR inh	IEC-6 cytotox	KLF5 inhibitor	BaF3 parental	APP 5UTR inh	Ba/F3 V617F tox
Cn1cc(CN2C[C@]3(C)C[C@H]2CC(C)(C)C3)c(-c2ccc3c(c2)OCCO3)n1	-11.8	2.3	-26.9	5.6	-1.2	-1.4
Cc1ccc(C(C)C)cc1OCC(=O)NC1CCCCCCC1	-12.1	.	.	.	.	.
COc1ccc(CN2CCN(Cc3c[nH]c4ccccc34)CC2CCO)c(F)c1 (stereo not given)	5.2	2.5	-15.1	.	.	.
OCCC1CN(Cc2cnc(-c3ccc(Cl)cc3)nc2)CCN1C1CCCC1 (stereo not given)	-15.2	-0.7	5.1	5.5	.	-2.9
CCOC(=O)c1sc2nc(CSc3ccccc3)nc(N3CCC(C(N)=O)CC3)c2c1C	17.7	3.2	-5.7	4.7	-9.8	1.9
COc1ccc(NC(=O)c2cn(-c3ccccc3)nc2-c2ccncc2)cc1	-25.2	-0.8	-33.5	8.8	10.4	1.8
CN(Cc1ccccc1)C(=O)c1ccccc1Br	6.9	-3.0	-6.7	6.0	4.4	-3.5
CCC(C)(C)c1ccc(OCCCC[n+]2cccc(C)c2C)c(C(C)(C)CC)c1	100.8*	21.5	40.7	99.2*	.	98.5*
CCN(CC)S(=O)(=O)c1ccc(N/N=C(\C)c2ccc(OC)cc2O)nc1	78.2*	-3.1	19.7	-2.7	.	1.4
COc1ccc2c(C)nc(Nc3nc(C)c(C)c(=O)[nH]3)nc2c1	102.5*	-1.3	-22.5	5.2	-2.2	0.3
O=C(Nc1ccc(CN2CCCCC2)cc1)Nc1ccccc1Cl	-90.1	8.6	-19.0	59.2*	-41.6	0.9
Nc1oc2ccccc2c(=O)c1C=O	-40.1	-0.1	-17.8	1.5	-2.2	-2.9
CCOC(=O)CC(NS(=O)(=O)c1ccc2[nH]cc(C(=O)O)c(=O)c2c1)c1ccc(OCC)c(OC)c1 (stereo not given)	-0.8	-5.9	-8.9	.	.	.
O=C(Nc1ccc(Cl)cc1Cl)c1ccc(Br)o1	-123.6	4.5	-97.2	.	.	.
Cc1ccc(-c2csc3ncnc(N4CCN(Cc5ccccc5)CC4)c23)cc1	11.3	-7.2	-42.9	.	.	.
Nc1nc(NCC(=O)O)nc(NC2CCCCC2)c1[N+](=O)[O-]	21.4	0.3	-10.6	.	.	.
O=C(CSc1nnc(COc2ccc(Cl)cc2)o1)N1c2ccccc2CCc2ccccc21	?	11.7	-19.7	46.3*	-0.2	24.8*
N#CC1=C(SCC(=O)c2ccccc2)NC2=C(C(=O)CCC2)C1c1ccco1 (stereo not given)	-305.3	11.5	-76.0	36.1*	68.4*	46.6*
COc1cc2nc(CN3CCC(C(O)(c4ccccc4)c4ccccc4)CC3)[nH]c(=O)c2cc1OC	-1.8	-1.8	-32.4	1.7	-8.1	1.7
Cc1ccc(N=Nc2ccc(O)cc2)c(Br)c1	-43.2	6.7	-105.7	.	.	.
O=C(Nc1ccc2oc(-c3ccncc3)nc2c1)c1ccccc1	-16.6	-1.7	-32.4	-0.2	-0.9	-3.1
Cc1ccc(C)c(C(=O)COC(=O)c2cc([N+](=O)[O-])ccc2N2CCOCC2)c1	10.0	.	.	.	.	.
Cc1ccc(C2CC(C(F)(F)F)n3nc(C(=O)NCc4c(C)nn(C)c4C)c(Cl)c3N2)cc1 (stereo not given)	2.4	1.2	-11.3	55.1*	-4.7	44.0*
Cc1scc(C(=O)N/N=C/c2ccc([N+](=O)[O-])o2)c1C	84.8*	0.1	-37.8	.	.	.
COc1ccc2[nH]c(C)c(CCN(Cc3cccs3)C(=S)Nc3cccc(F)c3)c2c1	-18.2	-4.7	-29.3	51.1*	-2.0	44.9*
SMILES	aSyn UTR inh	IEC-6 cytotox	KLF5 inhibitor	BaF3 parental	APP 5UTR inh	Ba/F3 V617F tox
COc1ccccc1CCC(=O)Nc1ccc(C)cc1Cl	-160.2	2.5	-59.4	7.2	-15.3	2.3
Cn1c(/C=C/c2ccccc2)nc2ccccc21	38.5	6.0	-57.7	7.8	-65.0	2.0
Cc1ccc(NC2=CC(=O)C(=O)c3ccccc32)cc1	102.9*	2.3	-56.6	9.5	-30.4	3.8
O=C(Nc1ccncc1)c1ccc(NS(=O)(=O)c2ccc3[nH]c(=O)[nH]c3c2)cc1	-19.1	8.4	-19.1	.	.	.
Cc1ccc(-c2ccnc3c(Cl)c(C)nn23)cc1	68.7*	16.7	-24.1	.	.	.
CCCCCC(=O)N/N=C(\C)c1ccccn1	66.6*	0.3	-19.8	6.8	-2.0	-1.4
Oc1[nH]c(N=C2N=c3ccccc3=N2)c2ccccc12	-59.8	77.0*	-81.0	6.3	.	21.0
COc1cccc(N2CCN(C(=O)c3[nH]c(C)c(C(C)=O)c3C)CC2)c1	-2.2	16.5	41.0	35.2*	29.2	20.9
COc1ccccc1NC(=O)Cn1nnc(C(=O)Nc2ccccc2)c1N	-8.6	-2.2	-21.6	93.9*	8.0	1.4
O=[N+]([O-])c1ccc(C[n+]2cccc3c4ccccc4ccc32)cc1	17.1	-11.3	-22.2	73.8*	3.6	89.8*
